PubChem BioAssay (EPA / NIEHS)
Calls of active or inactive are those of the source. How the source made its calls: active means hit-call score of the fitted dose curve at least 0.9, where 1 is the maximum; inactive means score below 0.9.

How the values were obtained:
[1] = ATG_GLI_CIS: Attagene CIS-FACTORIAL HepG2 Assay for human Zinc Finger Protein GLI1 (AID 2282945); conditions: HepG2, Attagene cis-factorial reporter mRNA, GLI element; actives raise or lower the signal
Outline: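 Transiently transfected HepG2 cells report endogenous transcription factor activity via cis-element-driven reporter units. After 24 h compound exposure, reporter mRNA was measured by RT-PCR with capillary electrophoresis; bidirectional fitting against DMSO baseline.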

[2] = biological target: Bile acid receptor (Homo sapiens) (UniProt Q96RI1); experiment: ATG_IR1_CIS: Attagene CIS-FACTORIAL HepG2 Assay for human Nuclear Receptor Subfamily 1 Group H Member 4 (NR1H4), IR1 submotif (AID 2282946); conditions: IR1 reporter transcription, actives raise or lower the signal
Outline: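 Fluorescence of capillary-separated, HpaI-digested RT-PCR reporter products gave IR1-element mRNA induction in HepG2 cells 24 h after dosing. Endogenous transcription factors drove the cis-regulated reporters; activity was fitted bidirectionally against DMSO.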

[3] = ATG_GRE_CIS: Attagene CIS-FACTORIAL HepG2 Assay for human Glucocorticoid Response Elements (GRE) (AID 2282947); conditions: HepG2 GRE cis-reporter, Attagene multiplex mRNA; actives raise or lower the signal
Outline: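 Fluorescence intensity of reporter-specific cDNA fragments, separated by capillary electrophoresis, provides the signal. Constructs carry cis-regulating promoters in transiently transfected HepG2 liver cells; 24 h incubation; fitting is bidirectional against DMSO.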

[4] = ATG_ISRE_CIS: Attagene CIS-FACTORIAL HepG2 Assay for human Interferon Regulatory Factor 1 (IRF1) binding to an Interferon-Stimulated Response Element (ISRE) (AID 2282948); conditions: HepG2 ISRE cis-reporter (Attagene), mRNA transcription readout; actives raise or lower the signal
Outline: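 Signal reflects induction or loss of ISRE-linked reporter mRNA in transiently transfected HepG2 cells after a 24 h treatment, detected by fluorescent RT-PCR fragments on capillary electrophoresis and normalised to DMSO.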

[5] = ATG_M_32_CIS: Attagene CIS-FACTORIAL HepG2 Assay for M32 Transcription Factor (Internal Marker) (AID 2282949); conditions: HepG2 Attagene cis-factorial M32 reporter, mRNA; actives raise or lower the signal;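 further: background control marker of the multiplexed CIS panel rather than a real target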
Outline: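 HepG2 transfectants (cis-regulated reporter transcription units) dosed 24 h. Reporter mRNA by RT-PCR plus CE, analysed as gain or loss relative to DMSO.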

[6] = ATG_M_06_CIS: Attagene CIS-FACTORIAL HepG2 Assay for M06 Transcription Factor (Internal Marker) (AID 2282950); conditions: HepG2 Attagene CIS-FACTORIAL M06 internal marker reporter; actives raise or lower the signal
Outline: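 HepG2 liver cells, 24 h exposure. Reporter transcripts from transfected cis-element constructs quantified by RT-PCR/capillary electrophoresis fluorescence. Bidirectional curve fit against DMSO.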

[7] = biological target: Hypoxia-inducible factor 1-alpha (Homo sapiens) (UniProt Q16665); experiment: ATG_HIF1a_CIS: Attagene CIS-FACTORIAL HepG2 Assay for human Hypoxia Inducible Factor 1 (HIF1A) (AID 2282951); conditions: HepG2 Attagene cis-factorial HIF1a reporter transcription; actives raise or lower the signal
Outline: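 Transient MRTU transfection of human HepG2 liver cells, 24 h compound treatment, then total RNA isolation, oligo(dT) reverse transcription, PCR amplification, fluorescent labelling and capillary electrophoresis of reporter fragments. Gain or loss relative to DMSO.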

[8] = biological target: Hepatocyte nuclear factor 6 (Homo sapiens) (UniProt Q9UBC0); experiment: ATG_HNF6_CIS: Attagene CIS-FACTORIAL HepG2 Assay for human Hepatocyte Nuclear Factor 6 (HNF6) (AID 2282952); conditions: HepG2 Attagene cis-factorial HNF6 reporter transcription; actives raise or lower the signal
Outline: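 Readout: fluorescent reporter-transcript fragments resolved by capillary electrophoresis after RT-PCR, reflecting endogenous factor activity in transfected HepG2. Exposure 24 h. Gain or loss of signal fitted bidirectionally against DMSO.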

[9] = ATG_MRE_CIS: Attagene CIS-FACTORIAL HepG2 Assay for human Metal Responsive Element (MRE) (AID 2282954); conditions: HepG2 MRE cis-reporter transcription, Attagene multiplex; actives raise or lower the signal
Outline: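 Measured here is mRNA induction from an MRE cis-element reporter in HepG2 after 24 h, quantified by fluorescence of labelled RT-PCR products on capillary electrophoresis; gain- and loss-of-signal fits use DMSO as baseline.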

[10] = ATG_PBREM_CIS: Attagene CIS-FACTORIAL HepG2 Assay for human Phenobarbital-responsive Enhancer Module (PBREM) (AID 2282955); conditions: HepG2 PBREM cis-reporter, Attagene multiplexed transcription; actives raise or lower the signal
Outline: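 Endogenous transcription factors in human liver HepG2 cells drive a PBREM cis-element reporter, whose transcript level after 24 h treatment is quantified by RT-PCR with capillary electrophoresis; activity fitted in both directions against DMSO.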

[11] = biological target: Paired box protein Pax-6 (Homo sapiens) (UniProt P26367); experiment: ATG_Pax6_CIS: Attagene CIS-FACTORIAL HepG2 Assay for human Paired Box 6 (PAX6) (AID 2282956); conditions: HepG2 CIS-FACTORIAL PAX6 reporter transcription, RNA readout; actives raise or lower the signal
Outline: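 Values derive from bidirectional curve fitting of reporter mRNA signal relative to DMSO. HepG2 cells bearing transfected cis-regulated MRTUs were exposed for 24 h; transcripts were read by RT-PCR and capillary electrophoresis.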

[12] = ATG_PXRE_CIS: Attagene CIS-FACTORIAL HepG2 Assay for human Pregnane X Receptor Element (PXRE) (AID 2282957); conditions: HepG2 Attagene CIS-FACTORIAL PXRE reporter, mRNA; actives raise or lower the signal
Outline: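 Read-out: fluorescence of reporter-specific RT-PCR products resolved by capillary electrophoresis, fitted bidirectionally relative to DMSO. Human HepG2 liver cells carried transfected cis-promoter reporter units and were exposed to chemicals for 24 h.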

[13] = ATG_PPRE_CIS: Attagene CIS-FACTORIAL HepG2 Assay for human Peroxisome Proliferator-activated Response Element (PPRE) (AID 2282958); conditions: HepG2 PPRE cis-element reporter, Attagene transcription factor profiling; actives raise or lower the signal
Outline: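 HepG2, transient MRTU transfection (cis promoter elements, endogenous TFs). 24 h dosing. RNA → oligo(dT) RT → PCR → 6-FAM primer extension → HpaI digest → CE. Bidirectional fit vs DMSO.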

[14] = ATG_RORE_CIS: Attagene CIS-FACTORIAL HepG2 Assay for human RAR-related Orphan Receptor Element (RORE) (AID 2282959); conditions: HepG2 Attagene cis-factorial RORE reporter, mRNA; actives raise or lower the signal
Outline: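 Transient MRTU transfection of human HepG2 liver cells (FuGene 6); 24 h compound exposure; TriZol RNA, oligo(dT) RT, PCR, FAM labeling, HpaI cut, CE fragment analysis. DMSO = negative control/baseline.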

[15] = ATG_Sox_CIS: Attagene CIS-FACTORIAL HepG2 Assay for human SRY-box transcription factor (SOX) (AID 2282960); conditions: HepG2 Attagene cis-factorial SOX reporter, mRNA; actives raise or lower the signal
Outline: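 Endogenous factor activity in human liver HepG2 cells carrying transfected cis-regulated reporter units. RNA taken 24 h post-dose, reverse-transcribed, PCR-amplified and sized by capillary electrophoresis. Gain or loss of signal fitted relative to DMSO.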

[16] = biological target: Transcription factor Sp1 (Homo sapiens) (UniProt P08047); experiment: ATG_Sp1_CIS: Attagene CIS-FACTORIAL HepG2 Assay for human Specificity Protein 1 (Sp1) (AID 2282961); conditions: HepG2 Sp1 cis-reporter transcription, actives raise or lower the signal
Outline: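 Transient MRTU-transfected HepG2, 24 h compound exposure. Total RNA → oligo(dT) RT → PCR of reporter → 6-FAM primer extension → HpaI digest → CE. Endpoint fitted both directions vs DMSO.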

[17] = ATG_SREBP_CIS: Attagene CIS-FACTORIAL HepG2 Assay for human Sterol Regulatory Element Binding (SREBP) (AID 2282962); conditions: HepG2 Attagene cis-factorial SREBP reporter, mRNA; actives raise or lower the signal
Outline: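 Values derive from bidirectional curve fitting with DMSO as baseline. The underlying measurement is reporter mRNA from cis-element-regulated units in transiently transfected HepG2, quantified by RT-PCR and capillary electrophoresis after 24 h exposure.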

[18] = biological target: Signal transducer and activator of transcription 3 (Homo sapiens) (UniProt P40763); experiment: ATG_STAT3_CIS: Attagene CIS-FACTORIAL HepG2 Assay for human Signal Transducer and Activator of Transcription 3 (STAT3) (AID 2282963); conditions: HepG2, Attagene cis-factorial STAT3 reporter transcription; actives raise or lower the signal
Outline: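 Fluorescence intensity of 6-FAM-labelled reporter fragments, separated by capillary electrophoresis after RT-PCR, gave the signal. Cells were HepG2 transfected with cis-element reporter units and treated 24 h; fitting was bidirectional relative to DMSO.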

[19] = ATG_TA_CIS: Attagene CIS-FACTORIAL HepG2 Assay for human TA Basal Promoter (AID 2282964); conditions: HepG2 Attagene CIS-factorial TA basal promoter reporter; actives raise or lower the signal
Outline: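 Fluorescence from labelled RT-PCR reporter fragments, separated by capillary electrophoresis, gives the signal. Cells: HepG2 transiently carrying multiple reporter units, 24 h chemical dosing. Gain or loss relative to DMSO.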

[20] = biological target: Heat shock factor protein 1 (Homo sapiens) (UniProt Q00613); experiment: ATG_HSE_CIS: Attagene CIS-FACTORIAL HepG2 Assay for human Heat Shock Transcription Factor 1 (HSE) (AID 2282953); conditions: HepG2 HSE cis-reporter, Attagene RNA transcription; actives raise or lower the signal
Outline: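 Endogenous transcription factor activity captured via cis-promoter reporter units transfected into HepG2; treatment lasted 24 h. Fluorescence intensity of reporter fragments analysed with bidirectional curve fitting, DMSO baseline.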

Measured: AC50

Bile acid receptor (Homo sapiens), sequence (Q96RI1 whole entry, looked up): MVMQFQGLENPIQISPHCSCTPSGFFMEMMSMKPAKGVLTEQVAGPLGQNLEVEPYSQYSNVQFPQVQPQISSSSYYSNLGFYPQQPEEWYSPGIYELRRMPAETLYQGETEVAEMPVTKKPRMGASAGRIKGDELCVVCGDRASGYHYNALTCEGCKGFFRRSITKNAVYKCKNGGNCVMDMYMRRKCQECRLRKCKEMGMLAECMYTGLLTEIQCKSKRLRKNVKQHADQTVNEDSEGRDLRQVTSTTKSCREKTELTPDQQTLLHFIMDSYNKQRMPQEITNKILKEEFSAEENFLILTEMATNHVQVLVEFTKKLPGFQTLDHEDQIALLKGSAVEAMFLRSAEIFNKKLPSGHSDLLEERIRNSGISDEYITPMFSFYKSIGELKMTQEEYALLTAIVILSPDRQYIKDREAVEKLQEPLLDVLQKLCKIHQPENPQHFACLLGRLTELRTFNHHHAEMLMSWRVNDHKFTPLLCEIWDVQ
Hepatocyte nuclear factor 6 (Homo sapiens), sequence (Q9UBC0 whole entry, looked up, the tested form may be a part): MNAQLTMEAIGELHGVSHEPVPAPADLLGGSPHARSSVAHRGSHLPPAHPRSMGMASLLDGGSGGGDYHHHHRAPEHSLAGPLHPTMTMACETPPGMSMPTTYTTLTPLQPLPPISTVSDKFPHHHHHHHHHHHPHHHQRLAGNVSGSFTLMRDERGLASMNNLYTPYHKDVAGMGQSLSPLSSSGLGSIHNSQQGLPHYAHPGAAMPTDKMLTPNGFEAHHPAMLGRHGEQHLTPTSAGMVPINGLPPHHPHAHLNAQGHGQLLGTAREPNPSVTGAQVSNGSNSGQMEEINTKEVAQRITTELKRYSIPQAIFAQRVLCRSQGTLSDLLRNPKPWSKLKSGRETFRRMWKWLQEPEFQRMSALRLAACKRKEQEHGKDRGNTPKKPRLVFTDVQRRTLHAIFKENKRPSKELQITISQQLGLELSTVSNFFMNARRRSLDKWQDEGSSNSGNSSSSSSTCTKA
Paired box protein Pax-6 (Homo sapiens), sequence (P26367 whole entry, looked up): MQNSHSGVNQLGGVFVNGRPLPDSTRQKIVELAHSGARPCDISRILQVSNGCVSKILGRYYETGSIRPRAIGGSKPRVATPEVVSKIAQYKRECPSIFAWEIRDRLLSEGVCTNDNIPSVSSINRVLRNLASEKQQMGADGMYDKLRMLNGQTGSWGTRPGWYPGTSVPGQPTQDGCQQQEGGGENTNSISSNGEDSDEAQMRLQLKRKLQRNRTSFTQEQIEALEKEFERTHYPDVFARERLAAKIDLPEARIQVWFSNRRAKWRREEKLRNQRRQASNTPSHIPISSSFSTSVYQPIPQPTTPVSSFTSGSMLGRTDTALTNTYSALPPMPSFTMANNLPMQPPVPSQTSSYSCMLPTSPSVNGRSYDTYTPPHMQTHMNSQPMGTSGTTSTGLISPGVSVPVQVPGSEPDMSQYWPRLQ
Signal transducer and activator of transcription 3 (Homo sapiens), sequence (P40763 whole entry, looked up, the tested form may be a part): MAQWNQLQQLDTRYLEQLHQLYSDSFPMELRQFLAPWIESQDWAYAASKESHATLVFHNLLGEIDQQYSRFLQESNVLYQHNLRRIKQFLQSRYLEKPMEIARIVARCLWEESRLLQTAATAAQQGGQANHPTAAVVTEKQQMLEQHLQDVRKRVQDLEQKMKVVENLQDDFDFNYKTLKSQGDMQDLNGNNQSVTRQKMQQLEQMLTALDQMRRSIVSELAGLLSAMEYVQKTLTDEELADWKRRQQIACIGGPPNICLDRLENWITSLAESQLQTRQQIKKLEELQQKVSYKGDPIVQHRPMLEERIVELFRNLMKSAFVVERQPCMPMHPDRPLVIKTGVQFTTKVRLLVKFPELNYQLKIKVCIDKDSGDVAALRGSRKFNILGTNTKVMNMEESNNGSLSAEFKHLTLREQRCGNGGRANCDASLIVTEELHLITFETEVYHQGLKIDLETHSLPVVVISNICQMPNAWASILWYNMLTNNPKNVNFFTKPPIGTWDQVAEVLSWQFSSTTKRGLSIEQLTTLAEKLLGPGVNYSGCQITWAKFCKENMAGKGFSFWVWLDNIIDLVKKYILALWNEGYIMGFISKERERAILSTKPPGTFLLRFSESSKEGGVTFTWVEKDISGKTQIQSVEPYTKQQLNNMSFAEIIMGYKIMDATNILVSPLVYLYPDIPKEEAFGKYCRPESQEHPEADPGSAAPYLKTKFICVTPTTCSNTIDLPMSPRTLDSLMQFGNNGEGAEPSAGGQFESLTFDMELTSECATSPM
Transcription factor Sp1 (Homo sapiens), sequence (P08047 whole entry, looked up): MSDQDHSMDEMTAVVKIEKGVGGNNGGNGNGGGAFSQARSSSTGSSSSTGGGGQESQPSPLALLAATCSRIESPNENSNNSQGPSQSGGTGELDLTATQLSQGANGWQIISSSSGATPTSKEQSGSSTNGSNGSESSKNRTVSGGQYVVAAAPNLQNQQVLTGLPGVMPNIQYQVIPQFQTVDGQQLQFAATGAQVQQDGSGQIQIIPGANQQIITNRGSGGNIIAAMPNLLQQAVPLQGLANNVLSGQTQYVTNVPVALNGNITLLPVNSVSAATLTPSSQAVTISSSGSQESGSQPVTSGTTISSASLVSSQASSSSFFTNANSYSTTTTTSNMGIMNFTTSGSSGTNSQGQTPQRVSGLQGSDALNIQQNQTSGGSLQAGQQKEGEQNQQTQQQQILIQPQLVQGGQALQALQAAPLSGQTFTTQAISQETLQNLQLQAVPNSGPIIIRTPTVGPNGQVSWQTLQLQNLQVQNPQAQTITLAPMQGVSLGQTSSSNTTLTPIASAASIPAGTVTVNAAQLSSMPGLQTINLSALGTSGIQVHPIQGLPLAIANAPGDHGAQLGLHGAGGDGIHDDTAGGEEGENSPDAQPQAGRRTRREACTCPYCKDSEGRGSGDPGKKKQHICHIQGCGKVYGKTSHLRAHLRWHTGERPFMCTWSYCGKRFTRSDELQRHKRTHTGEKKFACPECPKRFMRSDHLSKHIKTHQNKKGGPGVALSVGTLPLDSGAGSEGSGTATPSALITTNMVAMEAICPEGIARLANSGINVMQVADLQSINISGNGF
Hypoxia-inducible factor 1-alpha (Homo sapiens), sequence (Q16665 whole entry, looked up, the tested form may be a part): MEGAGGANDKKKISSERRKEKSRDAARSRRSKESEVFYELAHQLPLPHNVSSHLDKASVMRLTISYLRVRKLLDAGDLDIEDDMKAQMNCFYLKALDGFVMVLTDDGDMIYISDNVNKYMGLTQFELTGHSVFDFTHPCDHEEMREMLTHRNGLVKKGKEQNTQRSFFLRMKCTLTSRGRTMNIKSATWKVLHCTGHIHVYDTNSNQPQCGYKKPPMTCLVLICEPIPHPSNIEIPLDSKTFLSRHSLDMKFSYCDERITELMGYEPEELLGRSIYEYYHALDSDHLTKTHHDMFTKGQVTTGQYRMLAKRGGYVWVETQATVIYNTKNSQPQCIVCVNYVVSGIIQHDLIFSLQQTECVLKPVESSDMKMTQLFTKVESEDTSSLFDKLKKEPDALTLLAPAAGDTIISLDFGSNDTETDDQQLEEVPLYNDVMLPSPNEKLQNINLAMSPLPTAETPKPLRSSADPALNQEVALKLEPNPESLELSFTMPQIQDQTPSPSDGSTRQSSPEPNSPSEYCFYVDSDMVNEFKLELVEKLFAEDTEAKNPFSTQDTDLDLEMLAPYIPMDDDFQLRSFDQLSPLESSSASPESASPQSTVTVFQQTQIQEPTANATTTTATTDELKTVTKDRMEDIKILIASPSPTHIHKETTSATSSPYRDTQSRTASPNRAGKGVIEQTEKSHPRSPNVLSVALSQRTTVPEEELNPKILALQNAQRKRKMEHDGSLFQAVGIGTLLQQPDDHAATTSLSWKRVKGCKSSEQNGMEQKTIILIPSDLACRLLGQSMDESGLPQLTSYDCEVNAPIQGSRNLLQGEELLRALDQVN
Heat shock factor protein 1 (Homo sapiens), sequence (Q00613 whole entry, looked up, the tested form may be a part): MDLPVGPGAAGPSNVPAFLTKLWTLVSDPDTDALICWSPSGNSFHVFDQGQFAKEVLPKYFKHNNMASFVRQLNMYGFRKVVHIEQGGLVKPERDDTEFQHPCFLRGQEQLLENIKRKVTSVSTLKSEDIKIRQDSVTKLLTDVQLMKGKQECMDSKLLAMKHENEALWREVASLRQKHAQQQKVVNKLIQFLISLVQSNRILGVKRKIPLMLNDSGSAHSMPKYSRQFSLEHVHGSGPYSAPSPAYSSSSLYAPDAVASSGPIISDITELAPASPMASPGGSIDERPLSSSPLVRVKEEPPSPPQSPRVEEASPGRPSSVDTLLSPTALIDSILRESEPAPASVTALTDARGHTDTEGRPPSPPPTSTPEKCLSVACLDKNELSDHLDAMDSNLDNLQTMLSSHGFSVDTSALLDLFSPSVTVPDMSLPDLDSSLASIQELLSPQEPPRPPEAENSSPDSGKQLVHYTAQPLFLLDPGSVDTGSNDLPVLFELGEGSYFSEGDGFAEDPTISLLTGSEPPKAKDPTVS

CCOc1nc(F)cc2nc(S(=O)(=O)Nc3c(Cl)cccc3Cl)nn12
inactive: [1] | [2] | [3] | [4] | [5] | [6] | [7] | [8] | [9] | [10] | [11] | [13] | [14] | [15] | [16] | [17] | [18] | [19]
active: [12] 10.1 µM

CSC(=O)c1c(C(F)F)nc(C(F)(F)F)c(C(=O)SC)c1CC(C)C
inactive: [1] | [3] | [4] | [5] | [6] | [7] | [8] | [20] | [9] | [10] | [11] | [13] | [14] | [15] | [16] | [17] | [18] | [19]
active: [12] 0.451 µM

CCC(C)n1c(=O)[nH]c(C)c(Br)c1=O (stereo unspecified)
inactive: [1] | [2] | [4] | [5] | [6] | [7] | [8] | [9] | [10] | [11] | [14] | [15] | [16] | [17] | [18] | [19]
active: [12] 50 µM

O=C(O)c1c(Cl)ccc2cc(Cl)cnc12
inactive: [1] | [2] | [3] | [4] | [5] | [6] | [7] | [8] | [9] | [10] | [11] | [12] | [13] | [14] | [15] | [16] | [17] | [18] | [19]

Cc1nc(N(C)C)nc(OC(=O)N(C)C)c1C
active: [12] 50 µM
inactive: [1] | [2] | [3] | [4] | [5] | [6] | [7] | [8] | [20] | [9] | [11] | [13] | [14] | [15] | [16] | [17] | [18] | [19]

O=P(O)(O)CCCl
inactive: [1] | [2] | [4] | [5] | [6] | [7] | [8] | [20] | [9] | [10] | [11] | [12] | [13] | [14] | [15] | [16] | [17] | [18] | [19]

C=CCOC(=O)C(C)(C)OC(=O)c1cc(-n2c(=O)cc(C(F)(F)F)n(C)c2=O)ccc1Cl
active: [12] 1.49 µM
inactive: [1] | [3] | [4] | [5] | [6] | [7] | [8] | [20] | [9] | [10] | [11] | [13] | [14] | [15] | [16] | [17] | [18] | [19]
